Potency data for 34 compounds are collected here from PubChem BioAssay AID1224855 (National Center for Advancing Translational Sciences (NCATS), 2016).

SMILES strings stand for the structures. Results filed as inconclusive are left out. Calls of active or inactive are those of the source. Calls come from the whole dose curve; as a rule, active = well fitted inhibition curve with a large enough effect; inconclusive = small, poorly fitted or top-dose-only effect; inactive = no such curve, though single readings can be large or run the other way.

The nature of this assay: Confirmation assay for measurement of the activity of small molecule inhibitors on Zika virus induced Caspase-3 activity in human iPSC derived neural progenitor cells (hNPCs). Conditions: hNPC ZIKV-induced caspase-3/7, Caspase-Glo luminescence, 6 h; series mostly up to 46.1 µM. The essentials: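 Seeded hNPCs grown 16-20 h, then treated with compound for 1 h and exposed to Zika virus at 2 FFU/cell. Caspase-3/7 activation measured 6 h post-infection by luminescence.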
Consider `COc1cc2nc(-c3ccc(N4CCN(C)CC4)cc3)nc(NCCN3CCOCC3)c2cc1OC`, for which the Potency result was “inactive”.

`NC(=O)c1cccc2[nH]c(-c3ccc([C@H]4CCCN4)cc3F)nc12`: the Potency is 13.8 µM (active).

Regarding `CC1(C)Cc2c(sc(NC(=S)NC(=O)c3ccccc3)c2C(=O)O)CO1`, the Potency result is “inactive”.

Regarding `COc1ccc2nc(NC(=O)Nc3ccccc3)sc2c1`, the Potency was 8.69 µM (active).

`O=C(Nc1ccc([N+](=O)[O-])cc1Cl)c1cc(Cl)ccc1O`: the Potency is 1.73 µM (active).

On to `CS(=O)(=O)c1ccc(-c2cn3ccccc3n2)cc1`, for which the Potency is 3.88 µM (active).

As for `CCCCCCCC/C=C/C(=O)O`, the Potency result was “inactive”.

With `COc1ccnc2c1CCCCC2S(=O)c1nc2ccccc2[nH]1` (centres undefined), the Potency entry is “inactive”.

Turning to `CN(C)c1ccc(/C=C2\C(=O)Nc3ccccc32)cc1`, the Potency was 7.74 µM (active).

Take `O=C(CS)Nc1ccccc1`: the Potency entry was “inactive”.

With `O=S(=O)(O)c1ccc2nc(-c3ccccc3)[nH]c2c1`, the Potency was 1.23 µM (active).

For the compound `CCN1CCC(n2cc(CNc3cc(Cl)c4ncc(C#N)c(Nc5ccc(F)c(Cl)c5)c4c3)nn2)CC1`, the Potency result was “inactive”.

For the compound `CC(C)Oc1ccc2c(=O)c(-c3ccccc3)coc2c1`, the Potency is 6.15 µM (active).

As for `COc1cc(NC(C)CCCN)c2ncccc2c1` (centres undefined), the Potency entry was “inactive”.

Take `Cc1nc(N)sc1-c1ccnc(Nc2ccc(N3CCOCC3)cc2)n1`: the Potency result was “inactive”.

Regarding `C[C@H](NC(=O)C(=O)Nc1ccccc1C(C)(C)C)C(=O)N[C@@H](CC(=O)O)C(=O)COc1c(F)c(F)cc(F)c1F`, the Potency was 0.245 µM (active).

Consider `CC(O)=C(C#N)C(=O)Nc1ccc(C(F)(F)F)cc1`, for which the Potency is 0.774 µM (active).

For the compound `CCCS(=O)c1ccc2nc(NC(=O)OC)[nH]c2c1` (centres undefined), the Potency was 8.69 µM (active).

Take `Nc1ccc(-c2ccc3ccccc3n2)cc1`: the Potency is 3.88 µM (active).

Take `CC(=Cc1ccccc1)C=C1SC(=S)N(CC(=O)O)C1=O`: the Potency was 15.5 µM (active).

Take `O[C@@H](COc1cccc2ncccc12)CN1CCN(C2c3ccccc3[C@@H]3[C@H](c4ccccc42)C3(F)F)CC1` (some centres undefined): the Potency entry is “inactive”.

For `O=c1oc2cc(O)ccc2s1`, the Potency result is “inactive”.

On to `O=C(/C=C/c1ccc(O)cc1)c1ccc(O)cc1O`, for which the Potency is 1.73 µM (active).

In the case of `Cc1cccc(/C=C/c2ccccc2)n1`, the Potency was 8.69 µM (active).

With `N[C@H](CSC(c1ccccc1)(c1ccccc1)c1ccccc1)C(=O)O`, the Potency entry was “inactive”.

As for `CC(=O)Oc1ccccc1C(=O)Nc1ncc([N+](=O)[O-])s1`, the Potency was 1 µM (active).

Take `Nc1ccc(O)c(C(=O)O)c1`: the Potency result is “inactive”.

On to `O=S(=O)(O)CCSSCCS(=O)(=O)O`, for which the Potency result was “inactive”.

For `CCC(C(=O)O)c1ccc(N2Cc3ccccc3C2=O)cc1` (centres undefined), the Potency is 5.48 µM (active).

As for `COc1ccc(CC2=NN3C([C@@H](CCc4ccccc4)[C@@H](C)O)=NC(C)C3C(=O)N2)cc1OC` (some centres undefined), the Potency result was “inactive”.

Turning to `CNC1[C@H](O)C(O[C@@H]2C(O)C(O[C@H]3O[C@H]([C@@H](C)NC)CC[C@H]3N)[C@@H](N)C[C@H]2N)OC[C@]1(C)O` (some centres undefined), the Potency entry is “inactive”.

In the case of `CC(C)(C)COc1ccc(-n2cc(C(=O)O)cn2)cc1C#N`, the Potency was 22.4 µM (active).

`O=C(Nc1ccc(OC(F)(F)F)cc1)c1sccc1NCc1ccnc2ccccc12`: the Potency is 6.15 µM (active).

Take `CC(C(=O)O)c1ccc(-c2ccccc2)c(F)c1` (centres undefined): the Potency entry is “inactive”.
